Screening results from PubChem BioAssay.
This is a sample that favours compounds with a hit; in the whole collection about 3.3% have one here.
FXN GAA850 act: frataxin GAA850 promoter activation; HEK293 lucGAA850 FXN promoter luciferase reporter, 24 h; percent of 10 µM SAHA response; activation, % at 6 µM; 360,000 compounds, 0.56% hits; AID 540364;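 active means activation above the average of all compounds screened plus 3 SD, cutoff fixed separately per campaign, cut at about 7.5% in these data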;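 further: 0% = DMSO wells and 100% = 10 µM SAHA wells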
Wnt act: activators of Wnt/beta-catenin signaling; Wnt/beta-catenin reporter cell assay, activator, plate reader; activation, % at 9.35 µM; 300,000 compounds, 1.2% hits; AID 743398; in the data active means activation above about 30%, passing the limit was not always enough; inconclusive means no clear call, values can overlap the other calls;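 further: 0% = neutral control wells and 100% = positive control wells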
C2C12 statin: suppression of simvastatin myotoxicity. 330,000 compounds, 0.78% hits. rescue of ATP level, % at 7.49 µM. C2C12 myotubes + simvastatin, ATP luminescence, 48 h; scaled: DMSO 0, geranylgeraniol control 100. AID 602340;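 active means mean ATP rescue above about 67%, or every replicate alone reaching that limit, limit read from the data, passing the limit was not always enough; inconclusive means no clear call, values can overlap the other calls; inactive means mean under the limit and some replicate under it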;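 further: myotubes were challenged with 10 µM simvastatin during compound exposure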
MITF act: activators of MITF-driven TRPM1 promoter activity in SK-MEL-5 cells. SK-MEL-5 TRPM1-promoter luciferase, 24 h; % of positive control, neutral wells = 0. activation, % at 12.5 µM. 300,000 compounds, 0.75% hits;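 active means mean activation of at least 80% with every replicate also reaching 80%; inconclusive means mean reaches 80% but some replicate falls short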;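 further: 0% = neutral control wells and 100% = parthenolide positive control wells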
esBAF inh: blocks esBAF chromatin remodeling in mouse ES cells | 350,000 compounds, 2% hits | Bmi1-luciferase knock-in reporter, 24 h; 100% = twice the neutral-well signal | reporter increase, % at 12.5 µM; in the data active means activation above about 40%; inconclusive means no clear call, values can overlap the other calls;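 further: 0% = median of the plate's neutral control wells and 100% = double that signal; a rise in the Bmi1 reporter signal indicates esBAF inhibition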
* = called active by the depositor; ? = inconclusive; / = no result given.

SMILES | FXN GAA850 act | Wnt act | C2C12 statin | MITF act | esBAF inh
C[C@@H]1CN([C@H](C)CO)C(=O)c2cc(NC(=O)Nc3ccc(F)cc3)ccc2O[C@@H]1CN(C)Cc1ccc(Oc2ccccc2)cc1 | / | / | / | / | 4
Cc1cc2nc(N3CCN(C(=O)c4ccco4)CC3)sc2cc1C | 3 | ? | -13 | 116* | 69*
Cc1nc(NC(=O)c2ccc(F)cc2)nc2cc3c(cc12)OCO3 | 0 | / | -2 | 17 | 10
O=[N+]([O-])c1ccccc1N/N=C/c1ccc2c(c1)OCO2 | 5 | 53* | -75 | 22 | -14
COc1ccc(NC(=O)N(C)C[C@@H]2Oc3cc(C#CCN(C)C)ccc3S(=O)(=O)N([C@@H](C)CO)C[C@H]2C)cc1 | / | / | -36 | / | -3
CCNC(=O)[C@@H]1[C@@H](CO)[C@@H]2Cn3c(ccc(C4=CCCC4)c3=O)[C@@H]2N1C(=O)CC1CC1 | / | / | -5 | / | -1
N#C/C(=N/Nc1ccc([N+](=O)[O-])cc1)C(=N)N1CCCCC1 | 2 | / | / | 101* | /
CN(C)C(=O)[C@@H]1[C@@H](CO)[C@@H]2Cn3c(ccc(C4=CCCCC4)c3=O)[C@@H]2N1C(=O)c1ccccc1F | / | / | 5 | / | 0
O=C(N/N=C/c1ccc(Br)s1)Nc1ccccc1 | 4 | -2 | -1 | 64 | 51*
C[C@H](CO)N1C[C@H](C)[C@H](CN(C)Cc2ccc(C(F)(F)F)cc2)Oc2ccc(NC(=O)Nc3ccc(C(F)(F)F)cc3)cc2CC1=O | / | / | 21 | / | 3
CC1(C)Nc2ccccc2C(=O)N1c1ccc(Br)cc1 | 1 | 66* | / | / | /
CO[C@@H]1CN(C)C(=O)c2ccc(NC(=O)Nc3ccc4c(c3)OCO4)cc2OC[C@H](C)NC[C@@H]1C | / | / | 7 | / | 60*
O=C(c1cc(-c2ccc(Cl)c(Cl)c2)on1)N1CCCCCC1 | 2 | 22 | -19 | 131* | 59*
COc1ccc(NC(=O)N(C)C[C@H]2Oc3ccc(NS(=O)(=O)c4ccc(OC)cc4)cc3C(=O)N([C@@H](C)CO)C[C@@H]2C)cc1 | / | / | -16 | / | -5
Cc1cc(-c2onc(C)c2C(N)=O)no1 | 0 | 38* | -4 | -10 | 0
C[C@H]1CN([C@@H](C)CO)C(=O)c2cc(-c3ccc(F)cc3)cnc2O[C@@H]1CN(C)C(=O)NC1CCCC1 | / | / | 47 | / | -1
CCNC(=O)C[C@H]1CC[C@H](NC(=O)C2CC2)[C@H](CO)O1 | / | / | -11 | / | 2
COc1ccc(/C=C/C(=O)Oc2cccc(/C=N/NC(=O)c3cccc(F)c3)c2)cc1 | -1 | / | 3 | / | 45*
Cc1ccc(-c2cc(-c3ccccc3Cl)[nH]n2)c(O)c1 | 4 | 30 | -34 | 71 | 52*
O=C(Nc1nnc(Cc2ccccc2)s1)c1ccccc1 | 3 | 0 | 8 | / | 70*
CC(C)NC(=O)Nc1cccc2c1O[C@H](CN(C)S(=O)(=O)c1ccccc1)[C@H](C)CN([C@H](C)CO)C2=O | / | / | -6 | / | 2
C[C@H]1CN([C@@H](C)CO)C(=O)Cc2cc(NC(=O)CCCCCC(=O)Nc3ccccc3N)ccc2O[C@H]1CN(C)CC1CCCCC1 | / | / | 147* | / | -27
CN(C)/C=N/c1ncc(C(=O)c2ccc(-c3ccccc3)cc2)s1 | 1 | -1 | / | 20 | /
Cc1ccc(-c2nc(N)n(C(=O)c3cccnc3)n2)cc1 | -1 | 9 | 0 | / | 43*
COc1ccc(S(=O)(=O)N[C@H]2C=C[C@@H](CC(=O)N3CCC(Cc4ccccc4)CC3)O[C@H]2CO)cc1 | / | / | 8 | / | -3
SMILES | FXN GAA850 act | Wnt act | C2C12 statin | MITF act | esBAF inh
Cc1ccc(-c2cc(-c3ccccc3[N+](=O)[O-])[nH]n2)c(O)c1 | 2 | 21 | 12 | 62 | 70*
Cc1ccc(NC(=O)c2cc(=O)c3ccccc3o2)cc1 | 1 | ? | -4 | 41 | 56*
CC(C)(C)c1cc(C(=O)Nc2ccccc2)ccn1 | -2 | -3 | / | / | 19
CC(=O)c1cccc(NC(=O)c2ccc3c(Cl)c4c(nc3c2)CCCC4)c1 | 1 | 6 | / | 37 | /
C(=N\Nc1ncnc2ccccc12)/c1ccccc1 | 4 | 0 | 3 | 65 | 70*
C=CCn1c(-c2cc(-c3ccccc3)sc2N)n[nH]c1=S | 4 | 41* | / | / | /
Cc1cc(Cn2nc(-c3ccccc3)cc2C(=O)NCc2cccs2)on1 | -1 | 1 | 15 | 14 | 6
CC(C)n1c(/C=C/c2ccccc2)nc2ccccc21 | 3 | 21 | -3 | 53 | 51*
C[C@H]1CCCCO[C@H](CN(C)C(=O)C2CCCCC2)[C@@H](C)CN([C@@H](C)CO)C(=O)c2cc(NC(=O)CCCN(C)C)ccc2O1 | / | / | 6 | / | -1
COc1ccc(C(=O)NN=C2CCCC2)cc1 | 2 | 0 | -8 | / | 45*
C/C=C/c1ccc2c(c1)O[C@H](CN(C)C(=O)c1ccc(F)cc1)[C@H](C)CN([C@H](C)CO)S2(=O)=O | / | / | -15 | / | 2
CC=Cc1ccc2n(c1=O)C[C@@H]1[C@@H](CO)[C@H](C(=O)NCCC)[C@H]2N1S(=O)(=O)c1cn(C)cn1 (mixture of isomers) | / | / | 8 | / | -1
O=C(COc1ccccc1)Nc1nn[nH]n1 | -1 | -2 | 112* | -6 | -8
Cc1ccc(S(=O)(=O)Nc2ccc3c(c2)C(=O)N([C@@H](C)CO)C[C@@H](C)[C@@H](CN(C)Cc2ccc(C(=O)O)cc2)O3)cc1 | / | / | 3 | / | -7
C[C@@H](O)C#Cc1cnc2c(c1)C(=O)N([C@@H](C)CO)C[C@H](C)[C@@H](CN(C)C(=O)Nc1ccc(F)cc1)O2 | / | / | -22 | / | -1
CCN1CCN(c2ccc(NC(=O)c3ccc4c(c3)OCO4)cc2)CC1 | 6 | 47* | 4 | 35 | 11
COCC#Cc1cnc2c(c1)C(=O)N([C@@H](C)CO)C[C@@H](C)[C@@H](CN(C)C)O2 | / | / | -4 | / | -2
O=C(Oc1coc(CSc2ncccn2)cc1=O)c1ccc(Br)o1 | 1 | -1 | / | -13 | /
Cc1nc2c(-c3ccccc3)cnn2c(N)c1-c1ccccc1 | -11 | -7 | -79 | -5 | -50
C[C@H]1CN([C@@H](C)CO)C(=O)c2cc(C#CC3CC3)cnc2O[C@@H]1CN(C)S(=O)(=O)c1cccc(F)c1 | / | / | 25 | / | 33
CC(=O)CCc1c[nH]c2c(C(=O)O)cccc12 | 1 | / | 104* | 0 | 12
C[C@H](CO)N1C[C@H](C)[C@H](CN(C)C(=O)c2cccc(F)c2)Oc2ncc(-c3cncnc3)cc2C1=O | / | / | 35 | / | 4
COC(=O)CSC(C(=O)Nc1ccc(C)c(C)c1)c1ccccc1 (configuration not stated) | 2 | 35* | 5 | 29 | -1
COc1cccc(-c2nnc(-c3ccc(C(F)(F)F)cc3)o2)c1OC | 1 | / | 1 | / | 53*
CC(=O)Oc1cc(OC(C)=O)c2c(C)cc(=O)oc2c1 | 0 | 0 | 97* | / | 3
COc1ccc(NC(=O)COc2ccc(Br)cc2)c(OC)c1 | 1 | 6 | 11 | 20 | 16
CN(C)/C=C1/N=C(c2ccccc2)OC1=O | 1 | 0 | -6 | / | 15
